# Measured values as given in PMC12136788.
# Substitutions are numbered along the chain they refer to. Whole data set: some 24,000 sequences, median “enrichment r” near 0.99, cut for the highest 2% near 3.7. What follows is part of a selection rich in the highest values, with near analogues and random picks from the rest.
# B1: 54500970_54501090_1431_3pUTR_ENSMUSG00000039156_ENSMUST00000071083|mouse|control|control (ssRNA)
# RNA: GGGAGUUCUACAGUCCGACGAUCAGCUGCAUCUCAGCAUUUUGCCUCUUAAUAUUGUAGUACUGUACUUCAACUUCGUGUGUUAGCUGAAGCCAUUUCUGUAGUGCGUCAGGGACAGACCAGCUGCUUCUCAGUUCAAACUCCCAACAGAGGAUUGAGCAUCA
# B2: chr2:217001844:217001845:+_ENSG00000079246_ENST00000392132|hu_hu|hu_hu_hu_mus_False|18_28 (ssRNA)
# RNA: GGGAGUUCUACAGUCCGACGAUCACCAACUUGAGGAUUAGAUCUUUUGUCAUAAGCAUAUCGGACGAUGGCGACCAUGUUUAACUCAUCCAAAGCAUGAACGAGAGAGGAAAGUGCAACUGCAGCUGCCUCAUCAUCCUUUGCCAACAGAGGAUUGAGCAUCA
# B3: 7301359_7301479_2013_3pUTR_ENSMUSG00000024764_ENSMUST00000025675|mouse|control|control (ssRNA)
# RNA: GGGAGUUCUACAGUCCGACGAUCGACACCCAUGACAGGAAAGCAGUGGUACGCCACUGAAAGGCAUCCCAGGGGUGCCAAGACAGUGGCACGAGUGCCUCAUUGAGGCGGUGAGGGGUGGGGCUCGGGAGAACAGGCAAAGGGCAACAGAGGAUUGAGCAUCA
# B4: chr12:39756943:39756944:-_ENSG00000139116_ENST00000544797|hu_mus|hu_hu_hu_mus_False|8_28 (ssRNA)
# RNA: GGGAGUUCUACAGUCCGACGAUCGGUUUGGCUGUUACCCCCAAGGGAAUCCUGCAAGAGUCUUGUCAGCUUAGAGUCUCUGUAAGGGACAUGGGUGGCUCUCUUGCUCUUGUCUCCCAAGGCGCUGAUUACAUUGCCAAGAGCCAACAGAGGAUUGAGCAUCA
# B5: chr1:46159212:46159213:+_ENSG00000159596_ENST00000372025|hu_mus|hu_hu_hu_mus_True|58_58 (ssRNA)
# RNA: GGGAGUUCUACAGUCCGACGAUCUCUGAUCCCUCCCAAGAAAGCUAGGAAACCGGCUCCAUAAGCCAUCUGAGUGAAAGCUAAUAUGGGGAUAUAAGACUUUGUUAUUACCAUGAGAAGUGGGGGAGCAGUAAAGGGGAUUAACAACAGAGGAUUGAGCAUCA
# B6: chr11:69466387:69466388:+_ENSG00000110092_ENST00000227507|hu_hu|FALSE|FALSE (ssRNA)
# RNA: GGGAGUUCUACAGUCCGACGAUCACACGUAAAGGAUGGAACCUAAUCCUCUCCCGAGACGCCUCCUUUGUGUUAAUGCCUAUUCUUACAACAGAGAAACAAGUACAUUAAUAUAAAAACGAGUUGAUUAUUGGGGUAUAAAAUCAACAGAGGAUUGAGCAUCA
# B7: chr13:48835921:48835922:+_ENSG00000136156_ENST00000378565|hu_hu|FALSE|FALSE (ssRNA)
# RNA: GGGAGUUCUACAGUCCGACGAUCGAUAUGGGUUAUACAAAUUAGUAACACAAGUUAUUUCUUAAAUUCCAAACAUUUUCUAAAAUAUUAUUACAGCAGAUGCCUAGGAUAUUAAAACAUAAAGGUGGAAAUCAUUCUCUAAAUCAACAGAGGAUUGAGCAUCA
# B8: chr11:69466387:69466388:+_ENSG00000110092_ENST00000227507|hu_hu|motif|central (ssRNA)
# RNA: B6 RNA with U80G, A81G
# B9: chr1:109605286:109605287:-_ENSG00000197780_ENST00000461096|hu_mus|hu_hu_hu_mus_True|78_98 (ssRNA)
# RNA: GGGAGUUCUACAGUCCGACGAUCAAGUUUCAGAGUAUUCAGUGAUCACCUCUUUAACAAUUGUAAUCCUUAUUAUAAGCUAAGCAGAAUAAUAAUUUAAUACCGUAAGUGAACUACACACAAAGCCUGAACCGCGAAAAUGGUCAACAGAGGAUUGAGCAUCA
# B10: chr5:128440902:128440903:+_ENSG00000066583_ENST00000173527|hu_mus|hu_hu_hu_mus_True|1_58 (ssRNA)
# RNA: GGGAGUUCUACAGUCCGACGAUCUUGAACGGUGCUGCCAAGUCCUUUGGGGUAUUGUUCCGUUAUGAUAACUGGAAUUCCUAAAAUCCGAGCUCCUUGCAACAGUCUCUGUCCCACACUAAUGAUGUCCCCAAAGUACUUGAUCAACAGAGGAUUGAGCAUCA
# B11: chr2:27445747:27445748:+_ENSG00000084774_ENST00000264705|hu_hu|FALSE|FALSE (ssRNA)
# RNA: GGGAGUUCUACAGUCCGACGAUCGGAGGCAGGGUCACCAGGCCCAUUACUUAAGAAGAGACCCUCAUACUCUUGGCUGUCUAGUGCAUGGUCCCAGGGUACCACAGUGACCUCAGCCCCACGCUGGCAGAGGCAUCGGAUCUGCAACAGAGGAUUGAGCAUCA
# B12: chr9:95013113:95013114:-_ENSG00000196305_ENST00000443024|hu_hu|hu_hu_hu_mus_False|68_88 (ssRNA)
# RNA: GGGAGUUCUACAGUCCGACGAUCCUCAGUCAGAAAGGGCGUGUAAGGAGCCAUAAGUCUGCACAGAGAAAGCAGAACACUGAACAGUGUCUCCAGAGCCAUGACACAGUCUUCCACCCCACUCUCACCCUUUAACCUCCUCCUCAACAGAGGAUUGAGCAUCA
# B13: 142899929_142900494_654_CDS_ENSMUSG00000031004_ENSMUST00000033310|mouse|control|control (ssRNA)
# RNA: GGGAGUUCUACAGUCCGACGAUCAAGGCCCUUGGCAUACACAAAAGAUCUUCUUGAAGCAGUCAUUUUUGAAGCUUUGGUAUCUUGACCUUCCCCAUCAGGGUCAGCACAGAAGCUAUCUCUUGAGGCUCGCCUUGAUGGUUCCAACAGAGGAUUGAGCAUCA
# B14: chr12:111890518:111890519:-_ENSG00000204842_ENST00000389154|hu_hu|FALSE|FALSE (ssRNA)
# RNA: GGGAGUUCUACAGUCCGACGAUCUUGGAUGUUACAAGAAAUCAACAUAUAUAUUUUAAAAACAAAAUAAAUGAAAUUCUAGUUUUCUGUGCUUCCAGUUGGUAGAAGCAGUAGAAGGGAGGAGGGAAUUUGGCCUUUCGGUUCCAACAGAGGAUUGAGCAUCA
# B15: chr6:136509389:136509390:+_ENSMUSG00000030213_ENSMUST00000032335|mus_hu|FALSE|FALSE (ssRNA)
# RNA: GGGAGUUCUACAGUCCGACGAUCAAUAUUAUUAUCAGCUUUAUUUUUCUCAUCCAAUGAGUCUUUACUCUGAAUUUGCUCUAAUUUUUCAUCAGCUCCAUUUUUUUCAAGAAAAUCAUCAUCUUUAUUGCUACUUGGUUCUAUCAACAGAGGAUUGAGCAUCA
# B16: chr15:57879074:57879075:-_ENSMUSG00000022361_ENSMUST00000070143|mus_hu|FALSE|FALSE (ssRNA)
# RNA: GGGAGUUCUACAGUCCGACGAUCCAGCUGUCUGAGUGAGGAAAUCAGCUACAUUGCAGCAUUUUGGAAUUACUAAUAAAGCUAUAGUUAAAAAAUAAAAAGUUUAUAAAAAUGAAAGCAGCAUGCAUAUUCAAGGCUUUUUCACAACAGAGGAUUGAGCAUCA
# B17: chr15:57879074:57879075:-_ENSMUSG00000022361_ENSMUST00000070143|mus_hu|motif|central (ssRNA)
# RNA: B16 RNA with U82G, A83G
# Target: T1, UNK ZnF1-3 (human, UniProt Q9C0B0 31-174)
# T1 sequence: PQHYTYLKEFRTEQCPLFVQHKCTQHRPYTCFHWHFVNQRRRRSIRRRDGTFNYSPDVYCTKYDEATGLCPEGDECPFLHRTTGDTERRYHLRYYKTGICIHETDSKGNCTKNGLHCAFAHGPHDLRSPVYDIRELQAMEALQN
# Test: nsRBNS (natural sequence RNA bind-n-seq); RBNS binding buffer (assumed for nsRBNS): 25 mM Tris pH 7.5, 150 mM KCl, 3 mM MgCl2, 0.01% Triton X-100, 500 ug/ml BSA, 20 U/ml SUPERase-In, 4 C; UNK is unkempt and MSI1 is Musashi-1; names of the RNAs are library labels; protein concentration not given here; high values mean tight binding
row,Binder,binding signal [enrichment R]
1,B1,1.01
2,B2,1.42
3,B3,1.24
4,B4,0.697
5,B5,1.4
6,B6,5
7,B7,1.52
8,B8,4.6
9,B9,0.993
10,B10,0.681
11,B11,1.01
12,B12,1.57
13,B13,0.52
14,B14,1.07
15,B15,0.334
16,B16,7.31
17,B17,6.18
